Measured values from PubChem BioAssay AID1159580 (chemical genetic matrix, 2015).
Several values for one entry are separate records, joined by “and”; a condition that tells them apart may be missing. Equal values may be shown once. Screen size: about 5,500 compounds; about 2,000 (36%) were called active. Not shown: some 18% with an inconclusive outcome. Rule as the data show it: active = normalized growth mostly below about 0.91 (no sharp cut-off); inconclusive = no clear call, values can overlap the other calls; inactive = mostly above about 0.92. This is one part of the list.

Assay: chemical genetic growth profiling, strain panel (AID 1159580);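 also: tested at 20 µM; growth read once vehicle control cultures reached saturation at 30 °C; 1 = growth at the plate median or of vehicle wells; lower values mean less growth of the strain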
Conditions: S. cerevisiae deletion strains, growth OD

Measured: normalized growth

COc1cc2c(cc1OC)[C@@]13CCN4CC5=CCOC6CC(=O)N2C1[C@H]6[C@H]5C[C@H]43 (stereo partly drawn)
inactive: locus YAL013W, strain DEP1, stronger effect = lower value 1.02 | locus YAL021C, strain ccr4, stronger effect = lower value 0.983 | locus YAL026C, strain drs2, stronger effect = lower value 0.998 | locus YAL030W, strain snc1, stronger effect = lower value 1 | locus YBL061C, strain skt5, stronger effect = lower value 0.994 | locus YBR009C, strain hhf1, stronger effect = lower value 0.994 | locus YBR021W, strain FUR4, stronger effect = lower value 0.985 | locus YBR023C, strain chs3, stronger effect = lower value 0.989 | locus YBR171W, strain sec66, stronger effect = lower value 0.99 | locus YBR229C, strain ROT2, stronger effect = lower value 1.01 | locus YBR231C, strain swc5, stronger effect = lower value 0.979 | locus YBR279W, strain paf1, stronger effect = lower value 0.993 | locus YCL011C, strain gbp2, stronger effect = lower value 0.988 | locus YCL016C, strain dcc1, stronger effect = lower value 0.986 | locus YCL029C, strain bik1, stronger effect = lower value 1.01 | locus YCL061C, strain MRC1, stronger effect = lower value 0.988 | locus YCL069W, strain vba3, stronger effect = lower value 0.995 | locus YCR088W, strain abp1, stronger effect = lower value 0.994 | locus YDL005C, strain med2, stronger effect = lower value 0.988 | locus YDL035C, strain GPR1, stronger effect = lower value 1.03 | locus YDL040C, strain nat1, stronger effect = lower value 0.983 | locus YDL074C, strain BRE1, stronger effect = lower value 1.03 | locus YDL101C, strain DUN1, stronger effect = lower value 1.02 | locus YDL185W, strain tfp1, stronger effect = lower value 1 | locus YDL192W, strain arf1, stronger effect = lower value 1.01 | locus YDR001C, strain nth1, stronger effect = lower value 0.997 | locus YDR069C, strain doa4, stronger effect = lower value 1 | locus YDR101C, strain arx1, stronger effect = lower value 0.997 | locus YDR137W, strain rgp1, stronger effect = lower value 1 | locus YDR150W, strain NUM1, stronger effect = lower value 1.02 | locus YDR159W, strain sac3, stronger effect = lower value 0.977 | locus YDR162C, strain NBP2, stronger effect = lower value 1.02 | locus YDR195W, strain ref2 0.927 | locus YDR297W, strain sur2, stronger effect = lower value 0.996 | locus YDR318W, strain mcm21, stronger effect = lower value 1.02 | locus YDR334W, strain swr1, stronger effect = lower value 0.986 | locus YDR335W, strain msn5, stronger effect = lower value 0.996 | locus YDR388W, stronger effect = lower value 0.994 | locus YDR392W, strain spt3, stronger effect = lower value 0.999 | locus YDR502C, strain sam2, stronger effect = lower value 1.03 | locus YEL003W, strain gim4, stronger effect = lower value 0.997 | locus YEL037C, strain rad23, stronger effect = lower value 0.989 | locus YEL061C, strain CIN8 (second series), stronger effect = lower value 0.986 | locus YEL061C, strain CIN8, stronger effect = lower value 1.01 | locus YER015W, strain faa2, stronger effect = lower value 0.989 | locus YER016W, strain bim1, stronger effect = lower value 0.989 | locus YER110C, stronger effect = lower value 0.997 | locus YER111C, strain swi4, stronger effect = lower value 0.971 | locus YER155C, strain BEM2 (second series), stronger effect = lower value 0.993 | locus YER155C, strain BEM2, stronger effect = lower value 1.01 | locus YER167W, strain BCK2, stronger effect = lower value 1 | locus YFR010W, strain ubp6, stronger effect = lower value 0.999 | locus YGL078C, strain dbp3, stronger effect = lower value 1.01 | locus YGL086W, strain mad1, stronger effect = lower value 1 | locus YGL167C, strain pmr1, stronger effect = lower value 0.988 | locus YGL173C, strain kem1, stronger effect = lower value 0.982 | locus YGL227W, strain vid30, stronger effect = lower value 0.984 | locus YGL240W, strain doc1, stronger effect = lower value 0.979 | locus YGL248W, strain PDE1, stronger effect = lower value 1.01 | locus YGL253W, strain hxk2, stronger effect = lower value 0.988 | locus YGR078C, strain PAC10, stronger effect = lower value 1.02 | locus YGR135W, strain pre9, stronger effect = lower value 1.01 | locus YGR229C, strain SMI1, stronger effect = lower value 1.04 | locus YGR252W, strain gcn5, stronger effect = lower value 0.994 | locus YHR013C, strain ard1, stronger effect = lower value 0.964 | locus YHR027C, strain rpn1, stronger effect = lower value 0.987 | locus YHR030C, strain SLT2, stronger effect = lower value 1.02 and 1.01 | locus YHR079C, strain IRE1 (second series), stronger effect = lower value 0.996 | locus YHR079C, strain IRE1, stronger effect = lower value 1.09 | locus YHR094C, strain hxt1, stronger effect = lower value 0.977 | locus YHR129C, strain ARP1, stronger effect = lower value 1.02 | locus YHR142W, strain chs7, stronger effect = lower value 0.99 | locus YHR200W, strain rpn10, stronger effect = lower value 0.99 | locus YIL066C, strain RNR3, stronger effect = lower value 1.02 | locus YIL073C, strain SPO22, stronger effect = lower value 1.02 | locus YIL125W, strain kgd1, stronger effect = lower value 1 | locus YIR030C, strain dcg1, stronger effect = lower value 0.996 | locus YJL092W, strain hpr5, stronger effect = lower value 0.984 | locus YJL095W, strain BCK1 (second series), stronger effect = lower value 0.984 | locus YJL095W, strain BCK1, stronger effect = lower value 1.02 and 0.999 | locus YJL115W, strain asf1, stronger effect = lower value 0.993 | locus YJL129C, strain trk1, stronger effect = lower value 0.99 | locus YJL134W, strain LCB3, stronger effect = lower value 1.01 | locus YJL154C, strain vps35, stronger effect = lower value 0.986 | locus YJL164C, strain tpk1, stronger effect = lower value 1.01 | locus YJL166W, strain qcr8, stronger effect = lower value 0.996 | locus YJL168C, strain set2, stronger effect = lower value 1 | locus YJL187C, strain SWE1 (second series), stronger effect = lower value 1.02 | locus YJL187C, strain SWE1, stronger effect = lower value 0.996 | locus YJR043C, strain POL32, stronger effect = lower value 1.04 | locus YJR066W, strain TOR1, stronger effect = lower value 0.973 | locus YJR075W, strain HOC1, stronger effect = lower value 1.02 | locus YKL009W, strain mrt4, stronger effect = lower value 1.04 | locus YKL068W, stronger effect = lower value 0.995 | locus YKL085W, strain MDH1 (second series), stronger effect = lower value 1 | locus YKL085W, strain MDH1, stronger effect = lower value 1 | locus YKL160W, strain elf1, stronger effect = lower value 0.98 | locus YKR001C, strain vps1, stronger effect = lower value 1.01 | locus YKR026C, strain gcn3, stronger effect = lower value 0.991 | locus YKR091W, strain srl3, stronger effect = lower value 0.994 | locus YLL001W, strain dnm1, stronger effect = lower value 0.989 | locus YLL026W, stronger effect = lower value 0.99 | locus YLL041C, strain sdh2, stronger effect = lower value 0.995 | locus YLR027C, strain aat2, stronger effect = lower value 0.996 | locus YLR039C, strain RIC1, stronger effect = lower value 1.04 | locus YLR058C, strain SHM2, stronger effect = lower value 1.02 | locus YLR102C, strain apc9, stronger effect = lower value 0.997 | locus YLR113W, strain HOG1, stronger effect = lower value 0.991 | locus YLR221C, strain rsa3, stronger effect = lower value 0.997 | locus YLR258W, strain gsy2, stronger effect = lower value 0.99 | locus YLR262C, strain YPT6 (second series), stronger effect = lower value 0.988 | locus YLR262C, strain YPT6, stronger effect = lower value 1.05 | locus YLR268W, strain sec22, stronger effect = lower value 1 | locus YLR320W, strain mms22, stronger effect = lower value 0.982 | locus YLR330W, strain CHS5, stronger effect = lower value 1.01 | locus YLR342W, strain FKS1 (second series), stronger effect = lower value 1.02 | locus YLR342W, strain FKS1, stronger effect = lower value 0.989 | locus YLR357W, strain rsc2, stronger effect = lower value 0.983 | locus YLR370C, strain arc18, stronger effect = lower value 0.991 | locus YLR371W, strain rom2, stronger effect = lower value 0.993 | locus YLR384C, strain iki3, stronger effect = lower value 0.995 | locus YLR418C, strain cdc73, stronger effect = lower value 1.01 | locus YML016C, strain PPZ1, stronger effect = lower value 1.01 | locus YML032C, strain rad52, stronger effect = lower value 1.01 | locus YML120C, strain ndi1, stronger effect = lower value 0.981 | locus YML124C, strain tub3, stronger effect = lower value 1 | locus YMR058W, strain fet3, stronger effect = lower value 0.986 | locus YMR078C, strain ctf18, stronger effect = lower value 1 | locus YMR125W, strain sto1, stronger effect = lower value 0.992 | locus YMR129W, stronger effect = lower value 0.997 | locus YMR205C, strain PFK2, stronger effect = lower value 0.973 | locus YMR223W, strain ubp8, stronger effect = lower value 1 | locus YMR231W, strain pep5, stronger effect = lower value 0.995 | locus YMR307W, strain GAS1, stronger effect = lower value 1.05 | locus YNL067W, strain RPL9B, stronger effect = lower value 1.01 | locus YNL071W, strain lat1, stronger effect = lower value 0.997 | locus YNL128W, strain TEP1, stronger effect = lower value 1.03 | locus YNL153C, strain GIM3, stronger effect = lower value 1.02 | locus YNL183C, strain NPR1, stronger effect = lower value 0.968 | locus YNL209W, strain ssb2, stronger effect = lower value 1 | locus YNL233W, strain BNI4, stronger effect = lower value 1.01 | locus YNL248C, strain rpa49, stronger effect = lower value 0.992 | locus YNL250W, strain rad50, stronger effect = lower value 1 | locus YNL271C, strain bni1, stronger effect = lower value 1.01 | locus YNL298W, strain CLA4, stronger effect = lower value 1.01 | locus YNL307C, strain MCK1, stronger effect = lower value 0.996 | locus YNL322C, strain KRE1 (second series), stronger effect = lower value 0.982 | locus YNL322C, strain KRE1, stronger effect = lower value 1.01 | locus YNR049C, strain mso1, stronger effect = lower value 0.989 | locus YNR052C, strain pop2, stronger effect = lower value 0.995 | locus YOL012C, strain htz1 1.21 | locus YOL147C, strain pex11, stronger effect = lower value 0.993 | locus YOR001W, strain rrp6, stronger effect = lower value 0.994 | locus YOR061W, strain CKA2, stronger effect = lower value 1.01 | locus YOR069W, strain VPS5, stronger effect = lower value 1.02 | locus YOR070C, strain gyp1, stronger effect = lower value 0.998 | locus YOR080W, strain dia2, stronger effect = lower value 0.986 | locus YOR083W, strain WHI5, stronger effect = lower value 0.993 | locus YOR106W, strain vam3, stronger effect = lower value 0.997 | locus YOR136W, strain idh2, stronger effect = lower value 0.991 | locus YOR144C, strain elg1, stronger effect = lower value 0.997 | locus YOR184W, strain ser1, stronger effect = lower value 1.02 | locus YOR231W, strain MKK1, stronger effect = lower value 1 | locus YOR265W, strain rbl2, stronger effect = lower value 0.991 | locus YOR270C, strain vph1, stronger effect = lower value 1 | locus YOR290C, strain snf2, stronger effect = lower value 0.99 | locus YOR316C, strain cot1, stronger effect = lower value 0.995 | locus YPL051W, strain arl3, stronger effect = lower value 0.997 | locus YPL055C, strain LGE1, stronger effect = lower value 1.03 | locus YPL078C, strain atp4, stronger effect = lower value 0.988 | locus YPL106C, strain sse1, stronger effect = lower value 0.971 | locus YPL240C, strain hsp82, stronger effect = lower value 0.988 | locus YPL256C, strain CLN2, stronger effect = lower value 0.979 | locus YPR119W, strain clb2, stronger effect = lower value 1 | locus YPR141C, strain kar3, stronger effect = lower value 0.998 | locus YPR163C, strain tif3, stronger effect = lower value 1.01 | locus YPR167C, strain met16, stronger effect = lower value 1.01 | strain wtn01, stronger effect = lower value 1
